Hit rate of the full screen: of about 360,000 compounds, about 3,500 (0.97%) were called active.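 Rule for the calls: active = activation above a per-plate cutoff, the mean activation of sample wells on that plate plus 3 SD (cut at about 8% in these data); inactive = the rest.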 Shown is part of a subset that was picked to be rich in actives.
These molecules were tested against Melanocortin receptor 4 (Homo sapiens) (UniProt P32245) (assay: MC4R agonists recruiting beta-arrestin, primary screen, cell-based, luminescence, agonist arm of biased-ligand search (AID 540308)). Conditions: U2OS MC4R beta-arrestin complementation, at 8.9 µM, active compounds read high, percent of melanotan II response, DMSO zero.
Melanocortin receptor 4 (Homo sapiens), sequence (P32245 whole entry, looked up): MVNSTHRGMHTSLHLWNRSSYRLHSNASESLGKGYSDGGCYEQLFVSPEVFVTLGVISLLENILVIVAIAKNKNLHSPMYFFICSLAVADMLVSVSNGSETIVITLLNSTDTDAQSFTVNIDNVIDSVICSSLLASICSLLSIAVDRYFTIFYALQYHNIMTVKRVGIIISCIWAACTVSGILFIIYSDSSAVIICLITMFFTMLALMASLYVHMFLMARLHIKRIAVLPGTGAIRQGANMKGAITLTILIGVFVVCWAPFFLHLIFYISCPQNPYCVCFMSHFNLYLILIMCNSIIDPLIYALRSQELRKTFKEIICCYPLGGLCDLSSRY

activation, active:
Cc1ccc2nc(-c3ccccn3)cc(C(=O)Nc3ccc4c(c3)OCO4)c2c1 8.55%
COc1ccc(-c2cc(NC=O)c3ncc(-c4ccccc4)n3c2)cc1OC 21.5%
O=C(Cn1cnc2c(nnn2-c2ccccc2)c1=O)N1CCC(Cc2ccccc2)CC1 11.7%
CCOC(=O)c1c(NC(=O)CNC2CCCc3ccccc32)sc(C(N)=O)c1C (stereo not drawn) 8.65%
COc1cc(/C=C(\C#N)C(=O)Nc2ccc3ccccc3c2)c([N+](=O)[O-])cc1OC 20.1%
COCCNc1nc(Nc2ccccc2Cl)c2sc(-c3ccccc3)cc2n1 10.6%
Cc1cccc(C)c1OC(=O)CSc1nnc(-c2ccccc2)o1 15.5%
COc1cc(/C=N/NC(=O)Nc2ccccc2)ccc1OCCOc1ccccc1C 21.2%
CC1CCCC(NC(=O)c2cc(-c3ccncc3)nc3ccccc23)C1C (stereo not drawn) 8.93%
CSc1ccc(S(=O)(=O)NCc2ccc(Cl)cc2)cc1 10.2%
Cc1ccc(C(=O)Nc2ccc(NC(=O)c3cccs3)cc2)c(C)c1 13.3%
Cc1ccc(S(=O)(=O)NCCC(=O)Nc2ccc(C)c(Cl)c2)cc1C 10.6%
CCOC(=O)/C(C#N)=C/c1ccc(OCC(=O)Nc2ccccc2)c(OC)c1 8.67%
Cc1ccc(-n2nc(C)c(/C=N/NC(=O)c3cccs3)c2Cl)cc1 20.9%
C=CCn1c(SCC(=O)c2ccc(Br)cc2)nnc1C(C)NC(=O)Cc1ccc(OC)cc1 (stereo not drawn) 9.94%
O=C(COC(=O)c1ccccc1NC(=O)c1ccco1)Nc1ccc2c(c1)OC(F)(F)O2 10.1%

activation, inactive:
Cc1ccc(CNC(=O)Nc2nnc([C@H]3C[C@H](O)[C@@H](CO)O3)s2)cc1 -0.78%
CC(C)Nc1ncnc2c1nnn2Cc1ccccc1 -0.12%
O=C(c1cc(-c2ccc(O)cc2)on1)N1CCOCC1 -1.26%
CCOC(=O)c1c(NC(=O)C2CCN(S(=O)(=O)c3ccc(Cl)cc3)CC2)sc2c1CCCC2 2.72%
CCc1nc2c(OCc3ccc(F)c(F)c3)cccn2c1N(C)C(=O)c1ccco1 1.17%
COc1ccc(CNC(=O)c2ccc(Br)s2)cc1OC -3.45%
CCc1ccc2c(c1)NC(=O)C2(C)Cc1ccc(OC(F)(F)F)cc1 (stereo not drawn) -0.4%
CC1(C(=O)NS(=O)(=O)Cc2cccc(Cl)c2)CCN1C(=O)Cc1ccccc1 (stereo not drawn) -0.92%
O=C(CSc1nc2ccccc2c(=O)n1Cc1ccc(F)cc1)NCC1CCCO1 (stereo not drawn) -0.86%
Cc1cc(=O)n2nc(N3CCCC(C(=O)NCc4ccc(Cl)cc4)C3)sc2n1 (stereo not drawn) -1.57%
CCc1ccc(CNC(=O)C2CC(=O)N(CCc3ccc(C)cc3)C2)cc1 (stereo not drawn) -0.56%
CN(C)C(=O)c1cccc(-c2cnc3sc(NCc4ccc5c(c4)OCO5)nn23)c1 0.82%
Cc1c(C(=O)N2CCN(c3ccc(F)cc3)CC2)oc2c1C(=O)CCC2 -0.69%
O=C(CN1CCOCC1)N/N=C/c1ccc(-c2ccc(Br)cc2)o1 -3.54%
COc1cc(C(O)c2nc(-c3cnn(C)c3)cs2)ccc1F (stereo not drawn) -1.52%
OC(c1ccc(Cl)cc1)c1ncc(-c2ccc(Cl)cc2)[nH]1 (stereo not drawn) 1.64%
CC1(C(=O)NS(=O)(=O)c2ccc(C#N)cc2)CCN1C(=O)CC1CCCC1 (stereo not drawn) -0.26%
CC1=C(C/C=C(\C)CCCC(C)CCCC(C)CCCC(C)C)C(=O)c2ccccc2C1=O (stereo not drawn) -1.56%
CC1(Cc2cccc(C#N)c2)C(=O)Nc2ccc(-c3cccc(C(F)(F)F)c3)cc21 (stereo not drawn) 1.34%
O=C(CN1CCN(Cc2ccccc2)CC1)NC(c1ccccc1)c1ccccc1 1.85%
Cc1ccc(S(=O)(=O)N2CCC(C(=O)OCC(=O)N(C)c3ccccc3)CC2)cc1C -3.84%
CC(=O)Oc1ccc(NC(=O)CCC2CCCCC2)c(C(=O)O)c1 0.62%
CCc1nc2ccc(C(=O)NC3CCN(Cc4ccccc4)CC3)cn2c1N(C)CCN1CCOCC1 -0.77%
CC(C)CNC(=O)C1(C)CCCN1C(=O)CSc1ccccc1 (stereo not drawn) -1.48%
CCCNC(=O)c1cc(C2CCCCN2C(=O)OC)on1 (stereo not drawn) -0.19%
CC(CNc1ccc([N+](=O)[O-])cc1)NC(=O)c1ccccc1Br (stereo not drawn) 0.96%
CS(=O)(=O)Nc1cccc(-c2cn3ccccc3n2)c1 -3.26%
CCOC(=O)c1cccc(NC(=O)c2ccc(F)cc2F)c1 -1.66%
CC(C)c1cc(C(=O)NC2CCCCCC2)c2ccccc2n1 -0.07%
COc1ccc(NC(=O)C2=C(C)NC(=O)NC2c2ccccc2[N+](=O)[O-])cc1 (stereo not drawn) -2.18%
COCCNc1ncnc2c1ncn2[C@H]1CN(CCN2CCOCC2)C[C@@H](CO)O1 -1.53%
CCCNC(=O)C1(C)CCCN(C(=O)c2oc3ccccc3c2C)C1 (stereo not drawn) -0.51%
COc1cccc(C(O)c2nc(-c3ccc(C)c(C)c3)cs2)c1 (stereo not drawn) 1.59%
CCCNC(=O)c1cc(C2CCCCN2S(=O)(=O)c2cn(C)cn2)on1 (stereo not drawn) -0.95%
CCCc1ccc(C(O)c2ncc(-c3cccc(OC)c3)[nH]2)cc1 (stereo not drawn) -1.27%
CCNC(=O)C1(C)CCCN(C(=O)c2ccc3ccccc3n2)C1 (stereo not drawn) -0.3%
CC(=O)Nc1ccc(NC(=S)NC(=O)c2ccc([N+](=O)[O-])c(C)c2)cc1 0.22%
COc1cccc(NC(=O)C2(C)CCN2C(=O)CCC2CCCC2)c1 (stereo not drawn) 2.96%
O=C(CSc1nc2ccccc2c(=O)[nH]1)Nc1nc(-c2ccc(Br)cc2)cs1 0.03%
Cc1ccc(S(=O)(=O)N(C)C)cc1NC(=O)COC(=O)c1c(C)noc1C -0.85%
CCc1ccc(OC2(C)CCN(CCOc3ccc(C)cc3)C2)cc1 (stereo not drawn) 3.54%
CC1(Oc2ccccc2-c2ccno2)CCN(Cc2ccc(-c3ccccc3)o2)C1 (stereo not drawn) -0.57%
CC(=O)N(CN1C(=O)C2CC=CCC2C1=O)c1cccc(Cl)c1 (stereo not drawn) -0.75%
COc1ccccc1C(=O)OCC(=O)NCCNC(=O)COC(=O)c1ccccc1OC -1.16%
COc1ccc(-c2csc(C(O)c3cccc(Cl)c3)n2)cn1 (stereo not drawn) -0.23%
CCOc1ccc(C(=O)Nc2ccc(S(=O)(=O)NCC3CCCO3)cc2)cc1OCC (stereo not drawn) -3.73%
CSCCC(Nc1ccc(S(=O)(=O)N2CCOCC2)cc1[N+](=O)[O-])C(=O)OCC(=O)N(C(C)C)C(C)C (stereo not drawn) -3.39%
Cc1ccc(-n2c(SCC(=O)Nc3ccc4c(c3)OCO4)nnc2-c2ccccn2)cc1 1.14%
CCCS(=O)(=O)NC(=O)C1(C)CCCN(C(=O)c2cccs2)C1 (stereo not drawn) -0.48%
NS(=O)(=O)c1ccc(NC(=S)Nc2ccc(Br)c(Cl)c2)cc1 -1.38%
Cc1cccnc1C(NC(=O)C1CCN(Cc2ccc(Cl)c(Cl)c2)CC1)c1ccc(Cl)cc1 (stereo not drawn) -0.01%
Cc1ccc(C(O)c2ncc(-c3ccccc3F)[nH]2)cc1F (stereo not drawn) -0.39%
CC(=O)Nc1cccc(-c2cc3nc(NCc4cccnc4)n(C)c(=O)c3s2)c1 0.57%
COc1ccc(OC)c(NC(=O)c2cc(-c3cc(F)ccc3OCC3CCCO3)n[nH]2)c1 (stereo not drawn) 2.25%
Cc1ccc(C)c(N2CCN(S(=O)(=O)c3c(C)[nH]c(C)c3C(=O)N3CCCC3)CC2)c1 -0.89%
CCCCOC(=O)c1[nH]c(C)c(C(=O)OC)c1C -0.04%
CCOC(=O)C1CCCN(C(=O)c2ccc(C)c(F)c2)CC1 (stereo not drawn) -1.19%
Cc1cccnc1CC(C)NC(=O)c1cc(COc2cncc(Cl)c2)on1 (stereo not drawn) 0.62%
CNc1cnc(-c2cc(OC)c(OC)c(OC)c2)cn1 0.24%
C#CCNC(=O)[C@H](Cc1ccc(C(=O)c2ccccc2)cc1)NC(=O)OC(C)(C)C -0.75%
COC(=O)CSc1nnc(-c2cccnc2)o1 -1.17%
CCc1cc2c(N3CCN(c4nnc(CC)s4)CC3)ncnc2s1 1%
Cn1c(SCC(=O)Nc2cccc(NC(=O)c3cccs3)c2)nnc1-c1ccncc1 0.46%
Cc1cc(NC(=O)CSCC(=O)NC(C)c2ccccc2)no1 (stereo not drawn) 3.59%
COc1ccccc1NC(=O)Nc1nc(CC(=O)Nc2ccccc2F)cs1 -1.3%
COc1ccc(Cl)cc1-c1cc(C(=O)Nc2cc(OC)c(OC)c(OC)c2)[nH]n1 3.58%
O=C(Nc1ccon1)c1nc[nH]c1C(=O)NCc1ccccc1 -0.8%
CC(=O)c1ccc(Nc2nc(C(N)c3ccccc3Cl)cs2)cc1 (stereo not drawn) -0.98%
CC(=O)NC(c1ccccc1)c1nc(-c2ccccc2C)cs1 (stereo not drawn) 0.3%
Cc1cc2nc(SCCN3CCOCC3)[nH]c2cc1C 3.6%
Cc1ccc(C(NC(=O)C2CCN(CCOc3ccc(Cl)cc3Cl)CC2)c2ccccn2)cc1 (stereo not drawn) 4.91%
O=C(NCCCN1CCCCC1)c1ccc2c(c1)NC(=O)C(N1CCOCC1)S2 (stereo not drawn) -0.87%

Reference: PubChem BioAssay AID540308 (The Scripps Research Institute Molecular Screening Center, 2011)
